Records with an inconclusive call do not appear. Calls of active or inactive are those of the source.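 How the source made its calls, unless noted: active means viability loss from added drug above about 55%, and viability with drug at most 40%, in both replicates (limit read from the data, passing the limit was not always enough); inconclusive means both conditions met in only one replicate; inactive means neither replicate meets both conditions.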
Key:
[1] = Her2 expression decrease, cell viability multiplex – SKBR3 breast tumor cells, AlphaScreen, ATP viability, primary screen (AID 461;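 active means Her2 level under about 52% in both replicate screens, with viability over 70% of control, limit read from the data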;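 on Her2 level: lower value means less Her2 protein in the cells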;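 on viability: percent of carrier control wells set as 100% viability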); conditions: SKBR3 Her2 protein level, 18-24 h, measured here: SKBR3 viability, ATP luminescence, at 10 µM
[2] = molecular target: Receptor tyrosine-protein kinase erbB-2 (Homo sapiens) (UniProt P04626); experiment: as above; conditions: 18-24 h, at 10 µM, stronger effect = lower value
Chain of Receptor tyrosine-protein kinase erbB-2 (Homo sapiens) (P04626 whole entry, looked up): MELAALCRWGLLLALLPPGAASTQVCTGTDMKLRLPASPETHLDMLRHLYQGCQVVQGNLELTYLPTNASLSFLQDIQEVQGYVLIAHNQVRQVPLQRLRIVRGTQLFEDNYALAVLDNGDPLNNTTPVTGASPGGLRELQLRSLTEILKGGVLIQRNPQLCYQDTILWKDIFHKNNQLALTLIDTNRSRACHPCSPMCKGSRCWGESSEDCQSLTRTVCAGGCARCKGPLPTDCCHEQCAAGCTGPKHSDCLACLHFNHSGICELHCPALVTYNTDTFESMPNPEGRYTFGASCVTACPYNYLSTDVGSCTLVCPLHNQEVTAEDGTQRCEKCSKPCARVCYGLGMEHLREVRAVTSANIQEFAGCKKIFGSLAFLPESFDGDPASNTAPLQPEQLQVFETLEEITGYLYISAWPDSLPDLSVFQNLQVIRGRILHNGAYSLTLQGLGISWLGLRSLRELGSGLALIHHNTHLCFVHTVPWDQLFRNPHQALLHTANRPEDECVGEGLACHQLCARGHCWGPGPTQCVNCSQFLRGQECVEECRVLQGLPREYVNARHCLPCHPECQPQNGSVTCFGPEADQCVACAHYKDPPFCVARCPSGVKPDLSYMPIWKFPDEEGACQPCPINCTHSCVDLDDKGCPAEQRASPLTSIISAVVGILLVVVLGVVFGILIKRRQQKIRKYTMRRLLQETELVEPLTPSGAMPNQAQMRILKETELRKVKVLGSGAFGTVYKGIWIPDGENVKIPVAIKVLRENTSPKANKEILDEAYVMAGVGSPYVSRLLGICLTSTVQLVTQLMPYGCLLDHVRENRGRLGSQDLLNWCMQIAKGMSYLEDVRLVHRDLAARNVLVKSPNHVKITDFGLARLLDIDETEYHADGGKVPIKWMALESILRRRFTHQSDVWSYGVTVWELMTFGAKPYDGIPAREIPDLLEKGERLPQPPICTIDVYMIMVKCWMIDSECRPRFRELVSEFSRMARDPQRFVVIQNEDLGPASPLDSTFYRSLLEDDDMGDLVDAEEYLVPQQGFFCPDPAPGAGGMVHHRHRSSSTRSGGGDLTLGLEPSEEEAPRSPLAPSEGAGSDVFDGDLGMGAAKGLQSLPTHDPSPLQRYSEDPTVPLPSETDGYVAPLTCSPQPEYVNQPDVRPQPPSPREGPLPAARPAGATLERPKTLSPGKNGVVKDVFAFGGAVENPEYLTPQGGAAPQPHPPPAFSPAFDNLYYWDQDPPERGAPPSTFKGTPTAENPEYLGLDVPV

[3] = reduced viability of SK-BR-3 breast cancer cells – cell-based, 24 h, human, pilot screen (AID 572;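 active means viability at or below 10% of carrier control in both of two separate runs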;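 further: compound exposure lasted between 18 and 24 h rather than exactly 24 h; 100% = carrier-treated control wells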); conditions: SK-BR-3 viability, CellTiter-Glo luminescence, at 10 µM, stronger effect = lower value
[4] = HUVEC growth inhibition – cell-based, human, primary screen (AID 575;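 active means viability at or below 30% in both replicate assays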;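 further: 100% = median of untreated cell wells with 0.1% DMSO on each plate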); conditions: HUVEC proliferation, CellTiter-Glo luminescence, 72 h; at 10 µM; stronger effect = lower value
[5] = H69AR cell proliferation blockers – human, duplicate replicates, primary screen (AID 580;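 active means viability at or under a set limit in both replicates, limit being median viability minus 3 SD, cut at about 48% in these data, passing the limit was not always enough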;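 further: 100% = mean luminescence of untreated wells and 0% = no signal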); conditions: H69AR lung tumor cells viability, ATP luminescence, 72 h; at 10 µM; stronger effect = lower value
[6] = MRP1 drug-resistance reversers in H69AR cells – cell-based, doxorubicin co-treatment, pilot screen (AID 601); conditions: CellTiter-Glo, 72 h, at 10 µM; for differential viability (reversal): stronger effect = higher value
[7] = yeast transport mutant growth inhibition pilot in 384-well plates, post-Golgi transport modulator project (AID 636; in the data active means inhibition above about 31%); conditions: absorbance 615 nm, about 18 h, stronger effect = higher value
[8] = growth suppression of yeast trafficking mutant, preliminary HTS, modulators of trafficking downstream of Golgi apparatus project, 1536-format plate, OD 615 nm (AID 637; in the data active means inhibition above about 30%); conditions: yeast transport mutant growth, absorbance 615 nm, 18 h; stronger effect = higher value
[9] = S. cerevisiae growth inhibition in permissive medium (OD615), pilot counter-assay for S. cerevisiae lifespan shortening project, permissive growth control (AID 705;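 active means growth inhibition above 25% in both replicates, a cutoff set 3 SD above the mean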); conditions: OD615, 24 h, at 10 µM, stronger effect = higher value
[10] = S. cerevisiae growth inhibition in restrictive medium, OD615, pilot screen, restrictive growth control, yeast lifespan reduction project (AID 706;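 active means growth inhibition above a set limit, 3 SD over mean compound inhibition, in both replicates, cut at about 43% in these data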;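 further: modified DeaD lifespan yeast strain shifted to restrictive glucose medium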); conditions: OD615, 48 h, at 10 µM, stronger effect = higher value
[11] = doxorubicin toxicity protection in MRP-1 cells – H69AR cells, CellTiter-Glo, duplicate, MRP-1 activator project, pilot screen (AID 807;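 active means viability increase at or above a cutoff of the median across tested compounds plus 3 SD, cut at about 8.5% in these data, passing the limit was not always enough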;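 further: compound pretreatment 18-22 h then 72 h combined with doxorubicin; 0% = doxorubicin alone and 100% = vehicle without doxorubicin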); conditions: H69AR viability with doxorubicin, CellTiter-Glo luminescence; at 10 µM; stronger effect = higher value
[12] = viability of HCT116 without oncogenic beta-catenin – human colon tumor cells, pilot screen (AID 823;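 active means cell viability at or below a set limit in both duplicate runs, the limit being the all-compound median minus 4 SD, cut at about 23% in these data, passing the limit was not always enough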;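 further: 0% = wells killed by 20 µM Hyamine and 100% = untreated DMSO cell wells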); conditions: HCT116 beta-catenin knockout viability, CellTiter-Glo, 60 h; at 10 µM; stronger effect = lower value
[13] = viability of PTEN-null HCT116 cells – cell-based, HCT116 clonal line, CellTiter-Glo, pilot screen (AID 824;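 active means viability at or below 27.92% in each of two runs, the all-compound median minus 4 SD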;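 further: 0% = 20 µM Hyamine control and 100% = vehicle cell control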); conditions: HCT116 PTEN-deleted viability, 60 h, at 10 µM, stronger effect = lower value
[14] = RAM pathway blockade in budding yeast – dse1pr::URA3 reporter, 5-FOA selection, pilot screen (AID 869;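 active means inhibition over a set limit, the all-compound mean plus 3 SD, in both replicate runs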;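 further: 0% = DMSO wells with no growth and 100% = 10 µM 1-NA-PP1 with full growth; RAM network block rescues cells from 5-FOA so hits raise OD615 growth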); conditions: S. cerevisiae dse1pr::URA3 5-FOA growth, OD615, 2 d; at 10 µM; stronger effect = higher value; strain carries analog-sensitive mutant Cbk1 kinase
[15] = RAM signaling pathway blockade in yeast – S. cerevisiae, Pdr1DBD-CYC8 efflux-inhibited sensitized strain, primary screen (AID 1298;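 active means RAM network inhibition above 8.4% in each of two replicates, 3 SD over the compound average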;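 further: 0% = DMSO untreated cells without growth and 100% = 10 µM 1-NA-PP1 full growth; higher means more yeast growth rescued from 5-FOA killing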); conditions: S. cerevisiae cbk1-as DSE1-URA3 strain, 5-FOA growth OD615, 2 d; at 50 µM; stronger effect = higher value
[16] = H69AR cells + 2 uM doxorubicin, measured here: viability with 2 uM doxorubicin, stronger effect = lower value
[17] = H69AR cells, compound alone cytotoxicity

COc1ccc(NC(=O)CSc2nnc(-c3ccccc3)n2N)cc1
97.5%: viability [1]
inactive: Her2 level [2] 87.5% | viability [3] 97.5% | viability [4] 94.7% | viability [5] 93.6% | differential viability (reversal) ([6]; H69AR cells + 2 uM doxorubicin) 17.2% | inhibition [7] -7.87% | inhibition [8] -0.16% | growth inhibition [9] 0.265% | growth inhibition [10] 3.57% | viability increase [11] 0.58% | viability [12] 101% | viability [13] 108% | inhibition [14] 1.12% | RAM network inhibition [15] 3.84%
93.6%: viability [6, 17]
76.4%: viability [6, 16]

Cc1ccc(NC(=O)CN(c2ccc3c(c2)OCO3)S(=O)(=O)c2c(C)n[nH]c2C)cc1
inactive: Her2 level [2] 83% | viability [3] 92% | viability [4] 85.1% | viability [5] 93.1% | differential viability (reversal) ([6]; H69AR cells + 2 uM doxorubicin) 1.52% | inhibition [7] -5.73% | inhibition [8] 2.33% | growth inhibition [9] -13.4% | growth inhibition [10] -19.2% | viability increase [11] 2.09% | viability [12] 95.7% | viability [13] 96.9% | inhibition [14] 3.25% | RAM network inhibition [15] 5.15%
93.1%: viability [6, 17]
91.5%: viability [6, 16]
92%: viability [1]

CC1CCc2nn(CC(=O)NCc3ccc4c(c3)OCO4)cc2C1 (stereo not given)
100%: viability [6, 17]
inactive: Her2 level [2] 88% | viability [3] 86.5% | viability [4] 90.7% | viability [5] 100% | differential viability (reversal) ([6]; H69AR cells + 2 uM doxorubicin) 9.8% | inhibition [7] -2.93% | inhibition [8] 2.79% | growth inhibition [9] -0.315% | growth inhibition [10] -4.54% | viability increase [11] -0.84% | viability [12] 108% | viability [13] 94.5% | inhibition [14] -0.525% | RAM network inhibition [15] 1.68%
90.6%: viability [6, 16]
86.5%: viability [1]

CCOc1ccccc1N(CC(=O)N1CCCCCC1)S(C)(=O)=O
99%: viability [1]
99.8%: viability [6, 17]
89.5%: viability [6, 16]
inactive: Her2 level [2] 97% | viability [3] 99% | viability [4] 97.5% | viability [5] 99.8% | differential viability (reversal) ([6]; H69AR cells + 2 uM doxorubicin) 10.3% | inhibition [7] -1.3% | inhibition [8] 1.15% | growth inhibition [9] -4.37% | growth inhibition [10] -10.9% | viability increase [11] -1.33% | viability [12] 91.1% | viability [13] 99.4% | inhibition [14] 0.65% | RAM network inhibition [15] 3.99%

O=C(Nc1cccnc1)Nc1ccccn1
100%: viability [1]
inactive: Her2 level [2] 100% | viability [3] 100% | viability [4] 105% | viability [5] 96.9% | differential viability (reversal) ([6]; H69AR cells + 2 uM doxorubicin) 9.92% | inhibition [7] -1.69% | inhibition [8] -2.33% | growth inhibition [9] -2.38% | growth inhibition [10] -0.12% | viability increase [11] -0.73% | viability [12] 99.8% | viability [13] 92.9% | inhibition [14] 0.185% | RAM network inhibition [15] 0.51%
96.9%: viability [6, 17]
87%: viability [6, 16]

Source: PubChem BioAssay
